In PubChem BioAssay (NCI) one finds growth data, which are given here for 38 compounds.

The structures appear in SMILES notation. The panel holds about 83,000 compounds, 20% with a hit somewhere; the sample as a whole holds those more often.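 In brief: 96-well plates, 48 h treatment, single concentration, percent growth endpoint.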 A number with no mark means an inactive call. The source made the active and inactive calls. Rule for the calls: active = growth percent below 10; inactive = the rest.

This test has as its system COLO 205 colon. The test can be described thus: NCI-60 one-dose screen, 48 h (100 = growth as untreated, 0 = no growth, -100 = all killed). The following applies: 10 µM unless noted.
Regarding `c1ccc2[nH]c(-c3ccc(Nc4nc(N5CCCC5)nc5[nH]ncc45)cc3)nc2c1`, the growth was -75.9% (active). Take `COc1cc2c(cc1-c1c(C)noc1C)ncc1nc(C3CCOCC3)n([C@H](C)COC(F)F)c12`: the growth was 31.6%. The value for `c1csc(C2=NN3C(C2)c2ccccc2OC3c2ccncc2)c1` (stereo not drawn) was 112%; that for `O=C(/C=C/C=C/c1ccc2c(c1)OCO2)N/N=C\c1ccc(O)cc1O` was 14%; that for `Fc1ccc2[nH]cc(SSc3c[nH]c4ccc(F)cc34)c2c1` was 40.9%. The value for `Cc1cc(C)nc(SC2=C(Nc3cc(Cl)ccc3O)C(=O)N(Cc3ccccc3)C2=O)n1` was 112% [30 µM]; that for `CC(C)(C)N1CCC1CN` (stereo not drawn) was 138%.

As to `COc1cc(-c2nc3ccccc3[nH]2)ccc1OCC(=O)N=Nc1c(O)[nH]c2ccc(Cl)cc12`, the growth is -48.5% (active). The value for `CSc1nc(-c2cccc(NC(=O)CCl)c2)c(C#N)c(=O)n1C` was -20.2% (active). For the compound `Cc1nc2ccccc2n1C(=O)C[C@@H]1NC(=S)NC1=O`, the growth was 98.9%. With `COc1ccc(/C=N/C2=C(C#N)C(c3ccc(N(C)C)cc3)c3ccc4ccccc4c3O2)cc1` (stereo not drawn), the growth was 101%. The value for `COc1cccc(NC(=O)c2sc3nc(C)c(C(C)=O)cc3c2N)c1` was -1.6% (active); that for `O=C1CC[C@H](c2ccc(O)c3c2C(=O)[C@@H]2O[C@@H]2C3=O)c2cccc(O)c21` was -34.6% (active); that for `C=C(C)C1CC(O)C2(C)CCCC3C2C1CC(C)C3(C)CC/C(C)=C/C(O)C1CCC(=O)c2c(OC)cc(OC)cc21` (stereo not drawn) was 40.8%. With `Clc1ccc2c(NCCCNc3nc(-n4ccnc4)nc4ccccc34)ccnc2c1`, the growth is 87.7%. As to `c1ccc(CCNc2ncnc3[nH]ncc23)cc1`, the growth is 114%. `CC[C@]1(O)C[C@@H]2CN(CCc3c([nH]c4ccccc34)[C@@](C(=O)OC)(c3cc4c(cc3OC)N(C)[C@H]3[C@@](O)(C(N)=O)[C@H](O)[C@]5(CC)[C@@H]6C[C@@H]6CN6CC[C@]43[C@@H]65)C2)C1`: the growth was -44.3% (active).

On to `Cc1ccc(-c2onc3c(=O)[nH]nc(-c4ccccc4)c23)cc1`, for which the growth is 7.07% (active). In the case of `Cc1cc(N2CCCCC2)nc(NC2CCCC(Nc3ccnc4cc(Cl)ccc34)C2)n1` (stereo not drawn), the growth was -85.8% (active). In the case of `COc1cc2nc(N3CCCC3)nc(NCCc3ccccc3)c2cc1OC`, the growth is -84.8% (active). Take `O=C(COc1ccc(/C=C2\CSc3ccccc3C2=O)cc1)Nc1nccs1`: the growth was 117%.

As for `Oc1cccc(-c2nc(N3CCOCC3)c3c4c(sc3n2)CCCC4)c1`, the growth is 103%. The figure for `COc1ccc(/C=C2\Oc3cc(OCCCCN4CCCC4)ccc3C2=O)cc1` is 86.4%; for `Brc1ccc(-c2csc(Nc3ccccn3)n2)cc1` it is 107%. On to `Cc1ccc2c(C(C[N+](=O)[O-])c3ccccc3)c(-c3ccccc3)[nH]c2c1` (stereo not drawn), for which the growth is 9.02% [9.5 µM] (active). As to `Nc1ccc(-c2cc3c(Nc4ccc(Oc5cccc(C(F)(F)F)c5)c(Cl)c4)ncnc3s2)cc1`, the growth was 91.3%. The value for `COc1ccc(C(=S)N2CCN(c3cccc(Cl)c3)CC2)cc1` was 141%; that for `O=C(CCCCC(=O)N/N=C\c1ccccc1O)N/N=C\c1ccccc1O` was 35.4%; that for `CN1C(=O)C2(SCC(C(=O)NCc3ccccc3)N2C(=O)C2CCCCC2)c2ccccc21` (stereo not drawn) was 95.3%. Consider `O=C(C(=O)c1ccc2c(c1)OCO2)c1ccc2c(c1)OCO2`, for which the growth was 109%. `C=C1C(=O)O[C@H]2[C@H]1CC/C(COC(=O)NCc1ccc(OC)c(OC)c1)=C\CC[C@@]1(C)O[C@@H]21`: the growth is 8.26% (active). On to `CCNc1ncnc2c1cnn2C1CCCO1` (stereo not drawn), for which the growth is 105%.

Take `COc1ccc2c(c1)c(-c1nonc1-c1cn(C)c3ccccc13)cn2C`: the growth is 17.7%. In the case of `Nc1ccc(S(=O)(=O)O)c2ccc(N=Nc3ccc(N=Nc4ccc(S(=O)(=O)O)cc4)c4ccccc34)c(O)c12`, the growth is 105%. As for `CCOc1ccc(C(C)=O)cc1NC(=O)c1cccc(-c2nnn(CC)n2)c1`, the growth is -3.73% (active). The value for `O=C1CSC(=S)N1CCc1ccc(O)cc1` was 106%.

Turning to `COC(=O)c1ccc2oc(NC(=O)c3ccc(Nc4ccc([N+](=O)[O-])cc4C)c([N+](=O)[O-])c3)nc2c1`, the growth was 107%. The value for `CC(C)n1c(/C=C/[C@@H](O)C[C@@H](O)CC(=O)O)c(-c2ccc(F)cc2)c2ccccc21` was 75.4%.
